12-LOX inh – ALOX12 (human) lipoxygenase inhibition; purified 12hLO, xylenol orange hydroperoxide absorbance; Potency, µM (highest dose often 108 µM), most hits filed as inhibitors; P18054; 1.1% of 580,000 active; AID 1671190
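Purified human 12hLO (150 nM final) in 25 mM Hepes, 0.01% Triton X-100, pH 7.0 was preincubated 15 min at room temperature with compound. Then 40 uM arachidonic acid was added, 30 min. Hydroperoxide was read by Fe-XO absorbance ratio 573/405 nm.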
G9a inh – inhibitors of human histone lysine methyltransferase G9a | AID 504332 | Q96KQ7 | G9a H3K9 monomethylation, AlphaScreen, 2 h | 8.8% of 350,000 active | Potency, µM (series often up to 102 µM), hits mostly inhibitors; note: nearly all actives have a fitted effect of over 75% in size
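Methyltransferase reactions run at room temperature for 2 h (20 nM enzyme, 500 nM biotin-H3K9 peptide, 20 uM SAM) after a 15 min compound preincubation; product detected by AlphaScreen beads and anti-H3K9me1 antibody.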
BAZ2B inh – BAZ2B (human) inhibition; Q9UIF8; AlphaScreen BAZ2B-H3K14Ac peptide displacement; Potency, µM (top dose mostly 114 µM), actives largely listed as inhibitors; 4.4% of 360,000 active; note: nearly all actives have a fitted effect of over 60% in size
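Complex of BAZ2B and biotin-H3K14Ac (50 nM apiece) forms over 30 min at RT, then faces library compounds up to 110 uM for another 30 min; AlphaScreen beads added, 20 min dark incubation, luminescence read.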
HP1b binding inh – inhibitors of HP1-beta chromodomain binding to methylated histone tails; P83916; AlphaScreen HP1-beta / biotin-H3K9me3 peptide binding; Potency, µM (titrated, usually from 114 µM), hits mostly inhibitors; 0.56% of 390,000 active; AID 540317; note: nearly all actives have a fitted effect of over 70% in size
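HP1-beta protein (50 nM final) preincubated 30 min at room temperature with biotinylated H3(1-18)K9me3 peptide (50 nM) in PBS pH 7.4, 0.01% Tween-20, then compound added for 30 min. AlphaScreen streptavidin donor/nickel chelate acceptor beads (10 ug/mL final), 30 min dark, luminescence read.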
Sfp inh – Sfp phosphopantetheinyl transferase inhibition | Biochemical Sfp PPTase activity, qHTS | Potency, µM, usual class: inhibitors | 3.5% of 310,000 active | AID 1490;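 note: the enzyme is Sfp with the accession as filed and its product quenches rhodamine fluorescence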
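Reaction rates are the 30-min fluorescence difference (ex 525, em 598 nm) in wells containing 15 nM Sfp, 5 uM rhodamine-CoA and 12.5 uM BHQ-2-YbbR at pH 7.6 with 10 mM MgCl2.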
JMJD2A Tudor inh – inhibitors of human JMJD2A Tudor domain; AlphaScreen JMJD2A-Tudor / H3K4me3 peptide binding; 4.4% of 390,000 active; O75164; Potency, µM (top dose mostly 114 µM), usual class: inhibitors; note: nearly all actives have a fitted effect of over 50% in size
Numbers stand for hits; - = inactive; ? = inconclusive; . = not tested or not shown; ! = a repeat was not active; [ ] = another dose, or the depositor's remark. This is a sample that favours compounds with a hit; in the whole collection about 8.7% have one here. Calls come from the whole dose curve; as a rule, active = well fitted curve in the direction sought with a large enough effect; inconclusive = small, poorly fitted or top-dose-only effect, or another doubt; inactive = no such curve, though single readings can be large; an effect the other way counts as inactive or inconclusive.

SMILES	12-LOX inh	G9a inh	BAZ2B inh	HP1b binding inh	Sfp inh	JMJD2A Tudor inh
COc1ccc(C2C(C(C)=O)=C(O)C(=O)N2CCCn2ccnc2)cc1 (stereo unspecified)	?	-[0.0925 µM]	?	-	-	89µM
O=C(O)Cc1sc(-c2ccccc2)nc1-c1ccccc1	-	?	-	-	-	-
CCOc1cc(/C=C2\COc3ccccc3C2=O)cc(Br)c1OCC(=O)N(C)C	-	40µM	?	-	50µM	?
Cc1ccc(C(=O)OCC(=O)c2ccc(CC(=O)N3CCOCC3)s2)c(C)c1	.	45µM	50µM	-	.	13µM
Cc1ccc(C2=CC(=O)CC(c3ccccc3)C2)cc1 (stereo unspecified)	-	.	.	.	.	.
O=C(NC(=S)Nc1ccc(Oc2ccccc2)cc1)c1ccc(Cl)cc1	?	?	?	-	-	-
CS(=O)(=O)N1CCC(C(=O)Nc2ccc(F)cc2F)CC1	-	-	-	-	-	-
COCCNC(=O)c1cc(-c2ccc(C)nc2)cc2ncn(C)c12	-	.	.	.	.	.
CC(NC(=O)c1ccc(N(C)C)c([N+](=O)[O-])c1)c1ccc(-n2ccnc2)cc1 (stereo unspecified)	-	79µM	?	-	-	?
Cc1ccc(CNC(=O)c2ccc(CSCc3cccc(C)c3)o2)cc1	?	-	-	-	.	-
COc1ccccc1C(=O)N/C(=C\c1cn(S(=O)(=O)N(C)C)c2ccccc12)C(=O)NCCCn1ccnc1	-	-	?	-	.	?
CCOC(=O)c1ccccc1NC(=O)c1cccc(N2CCCCS2(=O)=O)c1	-	.	.	.	.	.
N#Cc1ccc(CSc2nnc3[nH]c(=O)cc(N)n23)cc1	?	22.4µM	-	-	-	-
FC(F)(F)c1cccc(C2=NOC3(CCN(Cc4ccncc4)CC3)C2)c1	-	.	.	.	.	.
N#Cc1nc(COc2ccccc2)oc1N1CCCCC1	-	?	?	?	-	?
COc1ccc(N2C(=O)[C@@H]3[C@H](C2=O)[C@H]2C=CC=NN2[C@@H]3C(=O)Nc2ccc(Cl)cc2)cc1	?	7.08µM	-	-	35.5µM	?
CCc1ccc2nc(C)cc(C(=O)N3CCN(c4ccccc4)C(=O)C3)c2c1	-	.	.	.	.	.
O=C(O)C(SC(C(=O)O)c1ccccc1)c1ccccc1 (stereo unspecified)	-	.	.	-	.	56.2µM
COc1ccccc1N(C)c1cc2c(c3c1ccn3C)C1CCC2C1 (stereo unspecified)	39.8µM	.	.	.	.	.
O=C(c1ccccc1)c1nn(-c2ccccc2)c2nnc(Cc3ccccc3)c(=O)n12	-	10µM	-	-	-	?
O=C(O)CC(NCc1ccco1)C(=O)OCC1CCCO1 (stereo unspecified)	?	7.94µM	50.1µM	-	-	?
CCCn1nc(C(=O)NC(c2ccc(OCC)c(OCC)c2)C(C)C)c2ccccc2c1=O (stereo unspecified)	-	.	.	.	.	.
CCCc1nnc(NC(=O)COc2ccc3c(c2)OCO3)s1	-	-	-	-	-	-
Cc1ccc(CN2CCCN(S(=O)(=O)c3ccccc3)CCC(=O)NCC2)o1	-	.	.	.	.	.
Nn1c(CSc2nc3ccccc3o2)nnc1CSc1nc2ccccc2o1	-	-[12.7 µM]	-	-	-	-
SMILES	12-LOX inh	G9a inh	BAZ2B inh	HP1b binding inh	Sfp inh	JMJD2A Tudor inh
COc1cc(C)ccc1OCCOc1cc(C)ccc1Cl	-	?	?	-	-	-[11.4 µM]
O=C(COC(=O)/C=C/c1cccs1)NC(c1ccccc1)c1ccccc1	-	-	-	-	-	-
Cc1ccc(C(=O)CC(C(=O)O)P(=O)(c2ccccc2)c2ccccc2)cc1 (stereo unspecified)	-	70.8µM	-	-	-	-
Cc1ccc(S(=O)(=O)Nc2ccsc2C#N)cc1	-	40µM	?	-	-	-
CCN(c1ccccc1)c1nnc(NC(=O)Nc2cc(Cl)ccc2OC)s1	-	.	.	.	.	.
O=C(c1cccs1)N1CCN(Cc2ccc(=O)n(CC3CC3)c2)CC1	-	.	.	.	.	.
Cc1cc(NN)nc(NS(=O)(=O)c2ccccc2)n1	?	31.6µM	-	-	56.2µM	?
CCN(CC)C(=O)C1CCCN(C/C(C)=C/c2ccccc2)C1 (stereo unspecified)	?	15.8µM	50.1µM	?	79.4µM	1.58µM
Cc1ccc(NC(=O)N2CCCC(Cn3cnc4cccnc43)C2)cc1F (stereo unspecified)	-	.	.	.	.	.
O=C(Nc1ccc(Cl)cc1)Nc1cc(S(=O)(=O)N2CCOCC2)ccc1N1CCCC1	?	39.8µM	-	-	-	-
CN1C(=O)c2cccn2CC1CNC(=O)c1cc(CN2CCOCC2)on1 (stereo unspecified)	-	.	.	.	.	.
CC1CCCC(NC(=S)NC(=O)c2ccccc2Br)C1C (stereo unspecified)	22µM	-	-	-	-	-
O=C1NN(c2cccc(Br)c2)C(=O)/C1=C/c1cccs1	-	?	?	-	-	?
CC(=O)c1cc(-c2ccccc2)n(CCC(=O)NC2CCCCC2)c1C	-	-	50µM!	-	-	-
CCN(CC)C(=O)C1CCCN(Cc2ccc3c(c2)OCO3)C1 (stereo unspecified)	?	8.9µM	?	-	-	7.1µM
CCOc1ccc(OCCC(=O)OCC(=O)Nc2cc(OCC)c(N3CCOCC3)cc2OCC)cc1	-	35.5µM	?	?	.	?
CC(=O)/C(N=Nc1c(C)n(C)n(-c2ccccc2)c1=O)=C(\C)O	-	-	?	-	-	-
Cc1ccc(NC(=O)CCC(=O)c2cccs2)cc1	?	-[12.7 µM]	-	-	-	-
O=C1C(O)=C(O)C(=O)c2ccccc21	?	.	.	?	.	56µM
O=c1[nH]c2ccccc2c2nc3ccccn3c12	-	-	-	-	-	-
CCn1c(CSc2nc3ccccc3s2)n[nH]c1=S	32µM	2.8µM	-	-	-	11µM
Cc1cc(=O)[nH]c(N/N=C/c2c(O)n(-c3ccccc3)c(=O)c3ccccc23)n1	?	?	40µM	-	-	?
Cc1nc2ccc(NC(=O)CSc3nnc(C)s3)cc2[nH]1	-	40µM	-	-	-	-
COc1cc2c(cc1OC)-c1cc(Nc3ccc(N(C)C)cc3)nc(=O)n1CC2	?	14.1µM	?	-	-	?
Cn1cnc(S(=O)(=O)N2CCC3(CC2)CC(Cc2ccccc2)CCO3)c1 (stereo unspecified)	-	.	.	.	.	.
SMILES	12-LOX inh	G9a inh	BAZ2B inh	HP1b binding inh	Sfp inh	JMJD2A Tudor inh
O=C1C=CC(=O)c2c(O)c(Cl)c(Cl)c(O)c21	.	.	.	.	11µM	.
CC(C)(C)C(=O)CSc1nc2ncc(Br)cc2[nH]1	-	50µM	-	-	-	?
COc1ccc(-c2c(N)n[nH]c2C)cc1OC	-	.	-	-	-	-
CCOc1ccc(-c2nc(SCC(=O)Nc3nccs3)c(-c3ccc(F)cc3)[nH]2)cc1	-	.	.	.	.	.
O=C(CCC(=O)N/N=C/c1ccc(Br)s1)NCc1ccccc1	-	-	-	-	-	-
COc1ccc(-c2ccc(OC)c(C3C4C=CCC(C)C4C(=O)N3Cc3ccccc3)c2)cc1OC (stereo unspecified)	.	.	.	-	-	-
CC(C)c1ccc(C(=O)N2CC(C(=O)NC3CCCCC3)C3(CCOCC3)C2)cc1 (stereo unspecified)	-	.	.	.	.	.
Fc1ccccc1C1c2cccn2CCN1C(=S)Nc1cccc(Br)c1 (stereo unspecified)	-	?	?	-	-	-
CCN1CCN(C(=O)c2ccc(Sc3ccccc3Cl)c([N+](=O)[O-])c2)CC1	-	32µM	-	-	-	?
COCc1nnc(NC(=O)c2cc(Cl)ccc2OC)s1	?	-[12.7 µM]	-	-	-	-

Screens deposited in PubChem BioAssay by National Center for Advancing Translational Sciences (NCATS).
